Results filed as inconclusive are left out. Activity calls are given as the source filed them. Calls follow the shape of the dose curve; as a rule, active = well fitted inhibition curve with a large enough effect; inconclusive = small, poorly fitted or top-dose-only effect; inactive = no such curve, though single readings can be large or run the other way.
assay: BET inhibitor-based combinations targeting novel dependencies in MECOM-rearranged (r) AML: UCSD-AML1 cell line (AID 2202235); settings: UCSD-AML1 AML cells viability, CellTiter-Glo, 48 h; series mostly up to 46 µM; viability (% of control): at the top concentration; also: nearly all actives have a fitted effect of over 40% in size;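 as to viability (% of control): plate controls were DMSO vehicle wells for no effect and blank wells for full effect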
Description: Ecotropic viral insertion site 1 (EVI1) is located on chromosome 3q26.2 as part of the MECOM (MDS and EVI1 complex) locus. Under normal hematopoiesis, EVI1 is a regulator of hematopoietic stem cell maintenance and self-renewal and EVI1 levels decrease as the cells differentiate. In approximately 5-10% of de novo acute myeloid leukemia (AML) EVI1 is aberrantly expressed, including Chromosomal inv(3)(q21;q26.2) or t(3;3)(q21;q26.2) alterations (MECOM-r) that account for about 50% of AML with EVI1 overexpression 31. AMLs with high levels of EVI1 have a poor prognosis and an overall survival time averaging between 10-14 months. EVI1 overexpression confers resistance in leukemia cells, highlighting the need to develop new targeted therapies for EVI1 overexpressing AMLs. Here, we performed an unbiased chemical drug screening by evaluating the single agent activity of a collection of 2,480 oncology-focused, approved and investigational drugs (NCATS Mechanism Interrogation Plates, MIPE v5.0) against a panel of seven AML cell lines. These included four MECOM-r cell-lines (AML-191, AML-194, UCSD-AML1 and HNT-34) and three non-MECOM-r AMLs (MV4-11, OCI-AML3 and SET-2). Exploiting the mechanistic redundancy built in the library, we identified target-level sensitivities in MECOM-r AML cells and relative activity as compared to other AML subtypes.
A collection of 2480 mechanistically annotated dugs (MIPE v5.0) was used to screen four 3q26.2 rearranged AML cell lines and three non-3q26.2 rearranged AML cell lines. This library purposely exploits redundancy by including multiple inhibitors of key onco-targets, while simultaneously encompassing mechanistic diversity, targeting more than 800 distinct mechanisms of action. Briefly, cells were seeded in 5 uL of growth media using a Multidrop Combi dispenser into 1536 well white polystyrene tissue culture treated plates (Corning) at a density of 500cells/well. For each cell-line, for each of the 2480 drugs in MIPE v5.0 library, an 11-point dose curve was generated via a 1536 pin-tool. Plates were incubated for 48 hr at standard incubator conditions, covered by a stainless steel gasketed lid to prevent evaporation. Cell viability was determined by luminescence based, Cell Titer Glo assay (Promega). In detail, 3 uL of Cell Titer Glo were added to each well and plates were incubated at room temperature for 15 min with a stainless-steel lid in place. Luminescence readings were taken using a Viewlux (PerkinElmer) with a 2 s exposure time per plate. Compound dose-response curves were normalized to DMSO and empty well controls on each plate. Quantitative drug activity data from dose-response curves was determined utilizing area Under the Curve (AUC) and Z-transformed AUC (Z-AUC, a mean-centering transformation applied to each individual cell-line screened).
Potency is read from the fitted curve at half-maximal effect.

| Structure (SMILES) | viability (% of control) | Potency |
| --- | --- | --- |
| OCCn1cc(-c2cnc3nnn(Cc4ccc5ncccc5c4)c3n2)cn1 | 104% (inactive) | – |
| C=C1C(=O)OC(CCCCCCCC)C1C(=O)O (stereo not given) | 103% (inactive) | – |
| CN1CCC(=C2c3ccccc3CC(=O)c3sccc32)CC1 | 101% (inactive) | – |
| COc1cc(C(=O)N2CCC(N3CCN(C)CC3)CC2)ccc1Nc1ncc2c(n1)N(C)c1ccccc1C(=O)N2C | – | 4.68 µM (active) |
| CCn1c(C(=O)N(C2CC2)C2CC2)cc2c3c(ncn3C)c(Nc3cc(C)n(C)n3)nc21 | – | 3.32 µM (active) |
| CCOC(=O)C1=C(N)Oc2ccc(Br)cc2C1C(C#N)C(=O)OCC (stereo not given) | 112% (inactive) | – |
| CC(C)=CC[C@@H](O)C1=CC(=O)c2c(O)ccc(O)c2C1=O | – | 10.5 µM (active) |
| Cn1c(Nc2ccc(C(F)(F)F)cc2)nc2cc(Oc3ccnc(-c4ncc(C(F)(F)F)[nH]4)c3)ccc21 | – | 0.833 µM (active) |
| Cc1nn(Cc2ccccc2Cl)c(C)c1CN(C)CC(O)COc1ccc(Cl)cc1 (stereo not given) | 112% (inactive) | – |
| Cc1[nH]c(/C=C2\C(=O)Nc3ccc(F)cc32)c(C)c1C(=O)NCCN1CCCC1 | – | 8.11 µM (active) |
| Nc1ncnc2c1c(-c1cnc3[nH]ccc3c1)nn2C1CCCC1 | – | 0.372 µM (active) |
| CCC1=C(C)CN(C(=O)NCCc2ccc(S(=O)(=O)NC(=O)NC3CCC(C)CC3)cc2)C1=O (stereo not given) | 106% (inactive) | – |
| O=C1c2cccc(O)c2C(=O)c2c(O)cc(CO)cc21 | 115% (inactive) | – |
| c1ccc(-c2oc3ncnc(NC[C@@H]4CCCO4)c3c2-c2ccccc2)cc1 | 102% (inactive) | – |
| Cc1ccc(S(=O)(=O)NC(=O)NN2CC3CCCC3C2)cc1 (stereo not given) | 110% (inactive) | – |
| C[C@@H](N)c1ccc(C(=O)Nc2ccnc3[nH]ccc23)cc1 | – | 18.6 µM (active) |
| COc1cc2nccc(Oc3ccc(NC(=O)Nc4cc(C)on4)c(Cl)c3)c2cc1OC | – | 16.6 µM (active) |
| O=C1NC(=O)C(c2cnc3ccccn23)=C1c1cn2c3c(cccc13)CN(C(=O)N1CCOCC1)CC2 | – | 1.05 µM (active) |
| COC(=O)C1=C(C)NC(C)=C(C(=O)OCCCN2CCC(c3ccccc3)(c3ccccc3)CC2)C1c1cccc([N+](=O)[O-])c1 (stereo not given) | – | 14.8 µM (active) |
| CC(=O)Oc1cc2c(s1)CCN(C(C(=O)C1CC1)c1ccccc1F)C2 (stereo not given) | 104% (inactive) | – |

| Structure (SMILES) | viability (% of control) | Potency |
| --- | --- | --- |
| O=C(Nc1ccc([N+](=O)[O-])cc1Cl)c1cc(Cl)ccc1O | – | 1.32 µM (active) |
| O=C1CCc2ccc(OCCCCN3CCN(c4cccc(Cl)c4Cl)CC3)cc2N1 | – | 23.5 µM (active) |
| CC(C)(O)CCc1ccc(OCc2cc(-c3cccc(OC(F)F)c3)c3ncccc3c2)cc1 | 103% (inactive) | – |
| CN(C)CCOc1cc(-c2cn[nH]c2)ccc1NC(=O)C1COc2ccccc2O1 (stereo not given) | 105% (inactive) | – |
| Cc1c(NC(=O)c2cc3c(s2)CCCC3)cccc1-c1cn(C)c(=O)c(Nc2ccc(C3C(=O)N(C)CCN3C)cc2)n1 (stereo not given) | 122% (inactive) | – |
| C=CC(=O)Nc1cccc(Nc2nc(Nc3ccc(Oc4ccnc(C(=O)NC)c4)cc3)ncc2F)c1 | – | 18.6 µM (active) |
| O=c1[nH]c(=O)n([C@H]2C[C@H](O)[C@@H](CO)O2)cc1I | – | 20.9 µM (active) |
| CC(C)(Oc1ccc(C2CC2(Cl)Cl)cc1)C(=O)O (stereo not given) | 102% (inactive) | – |
| CC(=O)Nc1ccc(C(=O)Nc2ccccc2N)cc1 | – | 10.5 µM (active) |
| NCCCC(O)(P(=O)(O)O)P(=O)(O)O | 104% (inactive) | – |
| CCCc1nc2c(C)cc(-c3nc4ccccc4n3C)cc2n1Cc1ccc(-c2ccccc2C(=O)O)cc1 | 106% (inactive) | – |
| COc1ccc(-c2cc3nccn3c(Nc3ncccc3C(N)=O)n2)cc1OC | – | 6.61 µM (active) |
| CNC(=O)c1ccc2c(C(=Nc3cccc(CN(C)C)c3)c3ccccc3)c(O)[nH]c2c1 | 110% (inactive) | – |
| NC[C@H]1O[C@H](O[C@@H]2[C@@H](O)[C@@H](O[C@H]3O[C@H](CO)[C@@H](O)[C@H](N)[C@@H]3O)[C@H](N)C[C@@H]2N)[C@H](O)[C@@H](O)[C@H]1O | 109% (inactive) | – |
| O=C(O)CC1CCC(c2ccc(-c3ccc(Nc4ccc(C(F)(F)F)nc4)cn3)cc2)CC1 (stereo not given) | 115% (inactive) | – |
| O=c1[nH]c(=O)n(C2CCCO2)cc1F (stereo not given) | 105% (inactive) | – |
| CCC(CC)C(c1ccc(Nc2nc3ccccc3s2)cc1)n1cncn1 (stereo not given) | 114% (inactive) | – |
| CCC[C@H](N[C@@H](C)C(=O)N1[C@@H]2CCCC[C@H]2C[C@H]1C(=O)O)C(=O)OCC | 117% (inactive) | – |
| c1ccc(-c2ccc(CNc3nc(-c4ccccn4)nnc3-c3ccccc3)cc2)cc1 | – | 1.05 µM (active) |
| CN(CC(=O)N(Cc1ccc(C2CCCCC2)cc1)c1ccc(C(=O)O)c(O)c1)S(=O)(=O)c1c(F)c(F)c(F)c(F)c1F | 126% (inactive) | – |
